Activity calls are given as the source filed them.
Columns and labels:
[1] = small molecules captured by biotinylated probe aFSTL3 – biochemical, small-molecule microarray, fluorescence 635/667, stem cell growth factor project, primary screen (AID 1064); conditions: higher = more signal;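 also: measures binding of the biotinylated anti-FSTL3 antibody to printed compounds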
[2] = binders from COS7 lysate, DM2A8 probe, primary screen, torsin A project, cell lysate, small-molecule microarray, fluorescence 635/667 (AID 1065); conditions: higher = more signal, COS7 lysate expressing mutant human TOR1A
[3] = small molecules captured by biotinylated probe aFGF2 – biochemical, small-molecule microarray, fluorescence 635/667, stem cell growth factor project, primary screen (AID 1067); conditions: higher = more signal;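 also: measures binding of biotinylated aFGF2 protein to printed compounds on slides; z-score merges feature fluorescence and signal-to-noise across triplicate slides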
[4] = small molecules captured by biotinylated probe aFGF10 – biochemical, small-molecule microarray, fluorescence 635/667, stem cell growth factor project, primary screen (AID 1071); conditions: higher = more signal;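 also: score merges 667 nm spot intensity and signal to noise from triplicate slides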
[5] = target: Neurogenic locus notch homolog protein 2 (Homo sapiens) (UniProt Q04721); assay: small molecules binding Notch2 protein – biochemical, small-molecule microarray, 635 nm fluorescence, stem cell growth factors, primary screen (AID 1073); conditions: higher = more signal
[6] = target: Pro-neuregulin-1, membrane-bound isoform (Homo sapiens) (UniProt Q02297); assay: small molecules binding neuregulin-1 protein – biochemical, small-molecule microarray, fluorescence 635/667, psychiatric disease protein project, primary screen (AID 1075); conditions: NRG1 binding, 635 nm fluorescence, higher = more signal;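 also: score combines 667 nm spot fluorescence with signal to noise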
[7] = tested on: Neuregulin-1 EGF-like domain; assay: small molecules binding NRG1 EGF domain – biochemical, small-molecule microarray, 635 nm fluorescence, primary screen (AID 1081); conditions: higher = more signal;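 also: binding of the protein to compounds printed on small-molecule microarray slides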
[8] = FRG1 expression reporter modulators in myotubes – cell-based, C2C12 myotubes, firefly/Renilla luciferase, luminescence, FRG1 inhibition for FSHD, primary screen (AID 1084); conditions: FRG1 promoter luciferase, higher = more signal, called active from +8 up or from −8 down
[9] = small molecules captured by biotinylated probe aFST – biochemical, small-molecule microarray, fluorescence 635/667, stem cell growth factor project, primary screen (AID 1086); conditions: higher = more signal;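 also: score merges 667 nm fluorescence with signal-to-noise of each printed compound spot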
[10] = binders of probe aHhip on microarray, primary screen, stem cell growth factor project, biochemical, small-molecule microarray, fluorescence 635/667 (AID 1087); conditions: higher = more signal;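 also: score merges spot fluorescence at 667nm with spot signal to noise ratio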
[11] = tested on: PRMT1 (protein arginine N-methyltransferase 1); assay: small molecules binding arginine methyltransferase PRMT1 – biochemical, small-molecule microarray, 635 nm fluorescence, primary screen (AID 1088); conditions: higher = more signal;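 also: binding of Prmt1 protein to compounds spotted on small-molecule microarray slides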
[12] = growth effects on S. cerevisiae YJM789 – YJM789 clinical isolate, OD600, 24 h, basal, primary screen (AID 1089); conditions: higher = more signal, called active from +8 up or from −8 down;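 also: growth of clinical yeast isolate S. cerevisiae YJM 789 seeded 1000 cells per well; test concentration not given here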
[13] = S. pombe growth modifiers, basal conditions – strain 972, OD600, 24 h, no modulator, primary screen (AID 1090);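 also: basal condition with compound alone and no growth modifier present; test concentration not given here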; conditions: S. pombe 972 growth, higher = more signal, called active from +8 up or from −8 down
[14] = budding yeast growth modifiers under rapamycin – strain BY4716, OD600, 96 h, primary screen (AID 1091); also: test concentration not given here; conditions: S. cerevisiae BY4716 + rapamycin, higher = more signal, called active from +8 up or from −8 down
[15] = target: Torsin-1A-interacting protein 2 (Homo sapiens) (UniProt Q8NFQ8); assay: small molecules binding lysate-expressed LULL1 – cell lysate, human LULL1 lysate, 635/667 nm fluorescence, primary screen (AID 1092); conditions: small-molecule microarray, hLULL1 lysate binding, 635 nm fluorescence; higher = more signal;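 also: probe is lysate of COS7 cells overexpressing human LULL1; score merges per-feature 667 nm fluorescence with signal-to-noise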
[16] = optical density change of DRC41 E. coli – strain DRC41, OD650, 24 h, E. coli filamentation project, primary screen (AID 1093);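 also: MC1000 strain lacking acrAB efflux and sulA so SOS filamentation is blocked; test concentration not given here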; conditions: E. coli DRC41 growth, higher = more signal, called active from +8 up or from −8 down
[17] = probe aLefty2 binding to arrayed compounds – biochemical, biotinylated probe, 635/667 nm fluorescence, primary screen (AID 1094); conditions: small-molecule microarray, higher = more signal;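 also: score merges spot fluorescence near 667 nm with spot signal-to-noise ratio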
[18] = tested on: Noggin (protein binding on small-molecule microarray); assay: small molecules binding Noggin protein – biochemical, 635/667 nm fluorescence, primary screen (AID 1095); conditions: 635 nm fluorescence, higher = more signal;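 also: score merges 667 nm feature fluorescence with signal to noise over triplicate slides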
[19] = target: Neurogenic locus notch homolog protein 3 (Homo sapiens) (UniProt Q9UM47); assay: small molecules binding NOTCH3 protein – biochemical, 635/667 nm fluorescence, primary screen (AID 1096); conditions: small-molecule microarray, 635 nm fluorescence, higher = more signal
[20] = probe aEGFR binding to arrayed compounds – biochemical, biotinylated probe, 635/667 nm fluorescence, primary screen (AID 1097); conditions: small-molecule microarray, higher = more signal;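 also: probe is a biotinylated anti-EGFR antibody binding compounds printed on slides; score combines fluorescence near 667 nm and signal to noise of each spot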

Sequence of Pro-neuregulin-1, membrane-bound isoform (Homo sapiens) (Q02297 whole entry, looked up, the tested form may be a part, canonical isoform): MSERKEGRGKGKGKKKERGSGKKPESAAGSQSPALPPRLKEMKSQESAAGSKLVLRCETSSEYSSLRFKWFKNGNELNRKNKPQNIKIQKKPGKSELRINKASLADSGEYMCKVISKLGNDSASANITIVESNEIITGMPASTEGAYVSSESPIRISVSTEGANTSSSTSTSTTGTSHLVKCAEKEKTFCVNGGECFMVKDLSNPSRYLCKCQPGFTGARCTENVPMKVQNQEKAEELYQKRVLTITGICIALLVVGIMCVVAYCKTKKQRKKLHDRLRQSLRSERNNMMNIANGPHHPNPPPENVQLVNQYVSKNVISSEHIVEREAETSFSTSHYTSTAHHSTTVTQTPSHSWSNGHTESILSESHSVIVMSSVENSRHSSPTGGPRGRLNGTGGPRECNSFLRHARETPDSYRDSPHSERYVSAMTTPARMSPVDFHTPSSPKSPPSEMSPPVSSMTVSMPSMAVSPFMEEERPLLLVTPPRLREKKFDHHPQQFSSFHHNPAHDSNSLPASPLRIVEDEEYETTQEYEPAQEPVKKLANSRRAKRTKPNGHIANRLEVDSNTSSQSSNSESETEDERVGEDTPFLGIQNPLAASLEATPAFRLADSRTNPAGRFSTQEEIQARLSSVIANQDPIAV
Sequence of Torsin-1A-interacting protein 2 (Homo sapiens) (Q8NFQ8 whole entry, looked up): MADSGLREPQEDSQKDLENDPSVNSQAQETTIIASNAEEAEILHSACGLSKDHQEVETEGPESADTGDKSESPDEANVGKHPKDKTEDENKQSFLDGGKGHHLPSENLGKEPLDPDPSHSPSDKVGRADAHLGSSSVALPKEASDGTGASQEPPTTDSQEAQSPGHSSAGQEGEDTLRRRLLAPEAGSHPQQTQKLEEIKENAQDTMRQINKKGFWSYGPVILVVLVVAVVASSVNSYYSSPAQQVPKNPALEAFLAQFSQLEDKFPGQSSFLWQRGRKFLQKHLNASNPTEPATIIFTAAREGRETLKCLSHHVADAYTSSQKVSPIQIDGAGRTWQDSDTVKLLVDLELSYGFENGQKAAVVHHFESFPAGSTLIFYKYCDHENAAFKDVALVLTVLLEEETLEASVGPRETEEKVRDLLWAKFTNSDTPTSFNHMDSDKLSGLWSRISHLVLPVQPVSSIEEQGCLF
Sequence of Neurogenic locus notch homolog protein 2 (Homo sapiens) (Q04721 whole entry, looked up, canonical isoform): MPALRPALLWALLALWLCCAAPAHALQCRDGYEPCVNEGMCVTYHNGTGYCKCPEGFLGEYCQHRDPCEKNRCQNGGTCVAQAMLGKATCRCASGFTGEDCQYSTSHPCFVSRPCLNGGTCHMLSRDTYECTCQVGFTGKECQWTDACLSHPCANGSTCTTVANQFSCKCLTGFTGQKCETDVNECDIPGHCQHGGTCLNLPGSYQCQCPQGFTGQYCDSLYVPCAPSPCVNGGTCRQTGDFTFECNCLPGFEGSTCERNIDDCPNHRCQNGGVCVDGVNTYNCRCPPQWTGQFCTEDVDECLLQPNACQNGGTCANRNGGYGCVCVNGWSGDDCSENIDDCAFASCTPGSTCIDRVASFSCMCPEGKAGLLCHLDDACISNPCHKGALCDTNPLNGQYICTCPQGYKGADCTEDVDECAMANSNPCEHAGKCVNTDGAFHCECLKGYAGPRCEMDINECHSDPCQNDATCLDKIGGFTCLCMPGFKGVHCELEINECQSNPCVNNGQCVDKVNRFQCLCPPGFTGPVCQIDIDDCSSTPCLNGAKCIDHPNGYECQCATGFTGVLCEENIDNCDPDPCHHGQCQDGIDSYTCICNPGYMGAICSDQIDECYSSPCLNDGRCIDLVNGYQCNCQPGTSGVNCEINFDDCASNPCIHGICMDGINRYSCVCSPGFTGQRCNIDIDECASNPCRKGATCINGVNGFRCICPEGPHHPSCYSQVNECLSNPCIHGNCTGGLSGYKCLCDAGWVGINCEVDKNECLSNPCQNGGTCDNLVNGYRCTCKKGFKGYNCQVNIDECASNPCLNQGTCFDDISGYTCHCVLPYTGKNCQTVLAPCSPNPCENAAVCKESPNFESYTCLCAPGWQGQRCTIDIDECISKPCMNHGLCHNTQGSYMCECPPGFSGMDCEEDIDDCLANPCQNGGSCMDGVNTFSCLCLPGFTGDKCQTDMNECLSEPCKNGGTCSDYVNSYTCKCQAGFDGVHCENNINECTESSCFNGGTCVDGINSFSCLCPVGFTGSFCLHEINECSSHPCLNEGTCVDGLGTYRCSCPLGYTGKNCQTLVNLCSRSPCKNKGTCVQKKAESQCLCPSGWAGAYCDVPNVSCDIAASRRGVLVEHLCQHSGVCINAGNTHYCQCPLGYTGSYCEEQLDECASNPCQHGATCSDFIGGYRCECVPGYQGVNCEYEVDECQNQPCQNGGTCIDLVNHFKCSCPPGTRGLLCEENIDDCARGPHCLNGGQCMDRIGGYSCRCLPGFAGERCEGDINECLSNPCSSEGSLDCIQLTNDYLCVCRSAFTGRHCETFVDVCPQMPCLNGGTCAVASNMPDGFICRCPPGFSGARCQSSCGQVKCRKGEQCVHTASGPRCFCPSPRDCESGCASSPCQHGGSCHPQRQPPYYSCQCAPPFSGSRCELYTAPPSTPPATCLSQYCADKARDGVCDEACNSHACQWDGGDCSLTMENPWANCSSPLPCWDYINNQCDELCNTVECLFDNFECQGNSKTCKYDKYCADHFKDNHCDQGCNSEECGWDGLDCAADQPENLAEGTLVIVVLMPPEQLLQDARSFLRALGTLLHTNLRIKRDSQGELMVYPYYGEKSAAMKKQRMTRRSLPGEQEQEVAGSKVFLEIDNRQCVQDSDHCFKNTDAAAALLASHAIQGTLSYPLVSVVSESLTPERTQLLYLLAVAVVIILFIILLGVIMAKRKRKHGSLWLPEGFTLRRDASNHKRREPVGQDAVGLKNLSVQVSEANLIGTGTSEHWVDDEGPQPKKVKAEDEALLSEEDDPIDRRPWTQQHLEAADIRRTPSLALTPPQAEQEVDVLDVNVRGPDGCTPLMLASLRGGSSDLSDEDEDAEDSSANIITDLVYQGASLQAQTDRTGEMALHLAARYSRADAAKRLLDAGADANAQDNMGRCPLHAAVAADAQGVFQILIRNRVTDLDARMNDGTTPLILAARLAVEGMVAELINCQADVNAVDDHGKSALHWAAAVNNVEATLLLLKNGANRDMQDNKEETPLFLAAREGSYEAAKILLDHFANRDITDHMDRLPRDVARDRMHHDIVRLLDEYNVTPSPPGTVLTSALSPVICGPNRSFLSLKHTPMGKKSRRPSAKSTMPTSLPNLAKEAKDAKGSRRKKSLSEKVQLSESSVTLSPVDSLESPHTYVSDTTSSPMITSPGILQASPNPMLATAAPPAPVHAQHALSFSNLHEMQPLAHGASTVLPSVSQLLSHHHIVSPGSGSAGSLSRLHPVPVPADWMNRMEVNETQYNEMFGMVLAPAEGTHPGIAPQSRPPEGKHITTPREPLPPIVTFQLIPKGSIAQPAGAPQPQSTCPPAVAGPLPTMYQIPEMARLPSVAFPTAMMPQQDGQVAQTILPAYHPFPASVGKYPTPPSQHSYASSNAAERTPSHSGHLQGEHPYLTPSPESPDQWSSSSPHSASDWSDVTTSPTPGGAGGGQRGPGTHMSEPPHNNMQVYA

CN1C(=O)C2C=CC(C(O)C(c3ccccc3)c3ccccc3)N(Nc3ccccc3)C2C1=O (stereo not given)
composite z-score [1]: -0.0907 | composite z-score [2]: 0.403 | composite z-score [3]: 0.0814 | composite z-score [4]: 0.868 | composite z-score [5]: 1.48 | composite z-score [6]: 1.94 | composite z-score [7]: 1.21 | z-score [8]: -0.704 (inactive) | composite z-score [9]: 1.37 | composite z-score [10]: -0.131 | composite z-score [11]: 1.55 | z-score [12]: -0.272 (inactive) | z-score [13]: -0.346 (inactive) | z-score [14]: -0.125 (inactive) | composite z-score [15]: 3.46 | z-score [16]: -1.7 (inactive) | composite z-score [17]: 0.0336 | composite z-score [18]: -0.152 | composite z-score [19]: 1.05 | composite z-score [20]: 0.0209

O=C1c2ccccc2[C@](Cc2ccccc2I)(C(=O)O)[C@H](c2ccc(CO)cc2)N1Cc1ccccc1C(F)(F)F
composite z-score [1]: -0.897 | composite z-score [2]: 0.17 | composite z-score [3]: -0.21 | composite z-score [4]: -0.278 | composite z-score [5]: 0.304 | composite z-score [6]: 1.62 | composite z-score [7]: 1.26 | z-score [8]: -0.524 (inactive) | composite z-score [9]: -0.0423 | composite z-score [10]: -0.312 | composite z-score [11]: 1.12 | z-score [12]: 0.817 (inactive) | z-score [13]: 0.0662 (inactive) | z-score [14]: 0.0262 (inactive) | composite z-score [15]: 3.14 | z-score [16]: -0.255 (inactive) | composite z-score [17]: -0.243 | composite z-score [18]: 0.033 | composite z-score [19]: 0.263 | composite z-score [20]: -0.379

O=C(NCCN1CCOCC1)[C@@H]1c2ccccc2C(=O)N(Cc2cc(F)cc(C(F)(F)F)c2)[C@H]1c1ccc(CO)cc1
composite z-score [1]: -0.0058 | composite z-score [2]: 1.09 | composite z-score [3]: -0.188 | composite z-score [4]: -0.71 | composite z-score [5]: -0.987 | composite z-score [6]: 1.25 | composite z-score [7]: 0.591 | z-score [8]: -0.0497 (inactive) | composite z-score [9]: -0.234 | composite z-score [10]: -0.199 | composite z-score [11]: 1.54 | z-score [12]: -0.718 (inactive) | z-score [13]: -0.447 (inactive) | z-score [14]: -0.405 (inactive) | composite z-score [15]: 3.05 | z-score [16]: -0.356 (inactive) | composite z-score [17]: -0.22 | composite z-score [18]: 0.935 | composite z-score [19]: 0.58 | composite z-score [20]: -0.149

CC1CC/C=C\[C@H]2OC34C=CCN(Cn5nnc6ccccc65)C(=O)[C@H]3N(CCCO)C(=O)[C@@H]4C2C(=O)O1 (stereo not given in full)
composite z-score [1]: 0.536 | composite z-score [2]: -1.14 | composite z-score [3]: -0.0973 | composite z-score [4]: -0.988 | composite z-score [5]: -0.955 | composite z-score [6]: 1.38 | composite z-score [7]: 1.57 | z-score [8]: -0.275 (inactive) | composite z-score [9]: -0.474 | composite z-score [10]: -0.196 | composite z-score [11]: -0.749 | z-score [12]: 0.175 (inactive) | z-score [13]: -0.463 (inactive) | z-score [14]: 0.203 (inactive) | composite z-score [15]: 0.389 | z-score [16]: 1.82 (inactive) | composite z-score [17]: -0.0499 | composite z-score [18]: -0.511 | composite z-score [19]: 0.0174 | composite z-score [20]: -0.192

COCCOC(=O)N1C(=O)[C@@]2(c3ccccc31)[C@H](c1ccc(O)cc1)N1[C@H](c3ccccc3)[C@H](c3ccccc3)OC(=O)[C@H]1[C@@H]2C(N)=O
composite z-score [1]: 0.113 | composite z-score [2]: 0.192 | composite z-score [3]: -0.106 | composite z-score [4]: -0.304 | composite z-score [5]: -0.818 | composite z-score [6]: 0.178 | composite z-score [7]: 0.651 | z-score [8]: -1.16 (inactive) | composite z-score [9]: -0.722 | composite z-score [10]: -0.226 | composite z-score [11]: -0.0183 | z-score [12]: 0.396 (inactive) | z-score [13]: -0.153 (inactive) | z-score [14]: 0.549 (inactive) | composite z-score [15]: 2.35 | z-score [16]: -0.29 (inactive) | composite z-score [17]: -0.126 | composite z-score [18]: -0.678 | composite z-score [19]: -0.474 | composite z-score [20]: -0.16

Cc1ccc(S[C@]2(C(=O)NCC(F)(F)F)CC(=O)N(C3Cc4ccccc4C3)[C@@H]2c2ccc(CO)cc2I)cc1
composite z-score [1]: 1.27 | composite z-score [2]: 0.0708 | composite z-score [3]: -0.11 | composite z-score [4]: -0.433 | composite z-score [5]: -0.929 | composite z-score [6]: 0.569 | composite z-score [7]: 0.455 | z-score [8]: -0.92 (inactive) | composite z-score [9]: -0.265 | composite z-score [10]: 0.0024 | composite z-score [11]: -0.535 | z-score [12]: 0.0775 (inactive) | z-score [13]: -0.967 (inactive) | z-score [14]: 1.81 (inactive) | composite z-score [15]: 1.18 | z-score [16]: -0.701 (inactive) | composite z-score [17]: 0.157 | composite z-score [18]: -0.883 | composite z-score [19]: -1.08 | composite z-score [20]: -0.255

COc1ccc([Si](C)(C)[C@@H]2[C@@H](CCO)O[C@]3(C(=O)N(Cc4cccc(N5CCCCC5=O)c4)c4ccccc43)[C@H]2C)cc1
composite z-score [1]: -0.191 | composite z-score [2]: 0.692 | composite z-score [3]: -0.134 | composite z-score [4]: 0.877 | composite z-score [5]: 0.869 | composite z-score [6]: 1.06 | composite z-score [7]: 0.967 | z-score [8]: -3.27 (inactive) | composite z-score [9]: 0.263 | composite z-score [10]: -0.0618 | composite z-score [11]: 1.56 | z-score [12]: 2.34 (inactive) | z-score [13]: -0.486 (inactive) | z-score [14]: 5.16 (inactive) | composite z-score [15]: 2.54 | z-score [16]: -0.0838 (inactive) | composite z-score [17]: -0.0915 | composite z-score [18]: 1.22 | composite z-score [19]: 1.09 | composite z-score [20]: -0.0442

Cc1cc(C)c(C(O)C2C=CC3C(=O)NC(=O)C3N2Nc2ccccn2)c(C)c1 (stereo not given)
composite z-score [1]: 0.36 | composite z-score [2]: 0.135 | composite z-score [3]: -0.0878 | composite z-score [4]: 0.0012 | composite z-score [5]: 0.486 | composite z-score [6]: 1.65 | composite z-score [7]: 0.986 | z-score [8]: 1.03 (inactive) | composite z-score [9]: 0.578 | composite z-score [10]: 0.0373 | composite z-score [11]: 0.442 | z-score [12]: 0.441 (inactive) | z-score [13]: 1.11 (inactive) | z-score [14]: 0.415 (inactive) | composite z-score [15]: 1.65 | z-score [16]: -1.16 (inactive) | composite z-score [17]: 0.0961 | composite z-score [18]: 0.0197 | composite z-score [19]: 0.525 | composite z-score [20]: 0.0221

CN1C(=O)C2C(C1=O)C1C=C(c3ccc(CO)cc3)C2C(C2CC2)N1Cc1sc2ccccc2c1Cl (stereo not given)
composite z-score [1]: 0.0497 | composite z-score [2]: 1.17 | composite z-score [3]: 0.0311 | composite z-score [4]: 1.02 | composite z-score [5]: 1.68 | composite z-score [6]: 1.41 | composite z-score [7]: 0.866 | z-score [8]: -2.04 (inactive) | composite z-score [9]: 0.391 | composite z-score [10]: 0.2 | composite z-score [11]: 1.55 | z-score [12]: 0.654 (inactive) | z-score [13]: -3 (inactive) | z-score [14]: 1.42 (inactive) | composite z-score [15]: 3.33 | z-score [16]: 0.204 (inactive) | composite z-score [17]: 0.252 | composite z-score [18]: 0.411 | composite z-score [19]: 1.03 | composite z-score [20]: 0.0651

O=C1C[C@@](C(=O)O)(c2ccc([N+](=O)[O-])cc2)[C@@H](c2ccc(CO)cc2I)N1CC12CC3CC(CC(C3)C1)C2
composite z-score [1]: 0.525 | composite z-score [2]: 0.773 | composite z-score [3]: -0.124 | composite z-score [4]: 0.14 | composite z-score [5]: 1.41 | composite z-score [6]: 1.48 | composite z-score [7]: 0.843 | z-score [8]: -1.55 (inactive) | composite z-score [9]: 0.806 | composite z-score [10]: 0.0497 | composite z-score [11]: 1.47 | z-score [12]: -0.12 (inactive) | z-score [13]: -3.03 (inactive) | z-score [14]: 5.6 (inactive) | composite z-score [15]: 2.79 | z-score [16]: 0.177 (inactive) | composite z-score [17]: -0.0096 | composite z-score [18]: 0.0251 | composite z-score [19]: 1.06 | composite z-score [20]: -0.0056

— PubChem BioAssay
